Test results: PubChem BioAssay AID878 (University of Pittsburgh Molecular Library Screening Center, 2007)
Screen size: about 200,000 compounds; about 65 (0.03%) were called active.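 How the source made its calls: active means activation of at least 50% relative to the plate's high and low controls in the primary single-dose screen; inactive means activation below 50%.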 The full list was thinned out, with actives kept by preference.

assay: compounds producing H2O2 with reducing agent – biochemical, NIH compound library profiling, artefact control for MLSCN library redox annotation, primary screen (AID 878); settings: DTT-dependent redox cycling H2O2, phenol red/HRP absorbance; at 10 µM; active compounds read high; 100% = 100 µM peroxide control, 0% = buffer;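 further: compound incubated with DTT at 0.8 mM final as the reducing agent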

activation, inactive:
COc1ccc(OC)c(-c2csc(NC(=O)C3=NNC(=O)CC3)n2)c1 -1.87%
COc1ccc(OCC(=O)Nc2cc(C)c(Cl)cc2OC)c([N+](=O)[O-])c1 0.12%
CC1CCN(S(=O)(=O)c2ccc3ncn(CC(=O)N(C)C4CCCCC4)c(=O)c3c2)CC1 -2.09%
CCc1nc2ccccc2c(C(=O)OC2CCCCC2=O)c1C (stereo not given) 0.11%
CCOC(=O)C1(Cc2cccc(OC)c2)CCN(C(C)COC)CC1 (stereo not given) -0.66%
O=C(CSc1nnc(-c2ccncc2)o1)NCc1ccc(Cl)cc1 -0.01%
CC(C)(C)CN1CCNC(=O)C1CC(=O)NC1Cc2ccccc2C1 (stereo not given) -0.72%
Cc1cccc(NC(=S)N(CCN(C)C)C(C)c2ccco2)c1 (stereo not given) 0.05%
CC(C)(C)[C@H]1C=C(C(=O)NCc2ccccc2)O[C@@H](OCc2ccc(CO)cc2)C1 -1.79%
CCC(C)(C)NC(=O)c1cc([N+](=O)[O-])ccc1N1CCCCC1 -0.54%
CCCn1nc(Oc2nc(NC(C)C)nc(N(C)C)n2)ccc1=O 0.03%
Nc1c(-c2ccc(F)cc2)cnc2ncnn12 1.8%
O=C(CN1CCN(C/C=C/c2ccccc2)CC1)Nc1ccc(F)cc1F -0.37%
O=C(CP(=O)(c1ccccc1)c1ccccc1)N1CCOCC1 0.42%
CC(=O)C1=C(C)NC2=C(C(=O)CC(C)(C)C2)C1C (stereo not given) -0.01%
CN1C(=O)/C(=C/c2ccco2)SC1=Nc1cccc(C(=O)O)c1 -0.55%
Cc1cccc(-n2c(Cc3cc(=O)[nH]c(=O)[nH]3)nnc2SCC(=O)Nc2cccc(C(F)(F)F)c2)c1 0.37%
Cc1ccc(OCC(=O)NNC(=S)NCc2ccccc2)cc1 0.08%
CN(C)Cc1ccc(F)cc1Sc1cc(Cl)ccc1Cl -0.14%
CCOc1cc(CNn2c(C)nnc2SCC(=O)NC(C)(C)C)ccc1OCC(=O)NC(C)(C)C -0.27%
CC1=NNC(=O)C1CCC(=O)N/N=C\c1ccc(Cl)c(Cl)c1 (stereo not given) -0.00164%
Cc1ccc2nc(-c3ccccn3)cc(C(=O)Nc3ccc4c(c3)OCO4)c2c1 4.14%
Cc1ccccc1-n1nc(SCC(=O)O)sc1=S -0.13%
CC(=O)Nc1ccccc1C(=O)C(=O)Nc1ccc(F)cc1 -3.37%
CN(C)/C=C/C(=O)c1cnc2sccn2c1=O 0.12%
